The record followed here is PubChem BioAssay (Tox21).

The structures appear in SMILES notation. A number with no mark means an inactive call. Calls of active or inactive are those of the source. The call rests on the fitted dose curve; in most records, active means well fitted cell-killing curve with a large enough effect in the repeat runs; inconclusive means weak or mixed curves, or effect the other way; inactive means flat fitted curve, though single readings scatter.
On the % scale 0 is the no-effect control and ±100 the full control effect; potency means the concentration at half of the fitted maximal effect.

A short description of this test: qHTS assay to identify small molecule HDAC inhibitors - cell viability counter screen (AID 1259365). Further: nearly all actives have a fitted effect of over 50% in size. The settings on record: HCT-116 viability, CellTiter-Glo ATP luminescence, 2 h; series mostly up to 92.4 µM; activity change, negative = cytotoxicity: at the top concentration. From the text: U.S. Tox21 Program National Center for Advancing Translational Sciences [NCATS] NIH Chemical Genomics Center [NCGC] U.S. Environmental Protection Agency [EPA] National Institutes of Environmental Health Sciences [NIEHS] National Toxicology Program [NTP] U.S. Food and Drug Administration [FDA] Tox21 Assay Overview: Histone deacetylases (HDACs) are a group of epigenetic enzymes that regulate gene expression by histone deacetylation. HDACs are capable of introducing epigenetic modifications and such aberrations contribute to the onset and progression of several human diseases, thus making HDACs a popular therapeutic target. For identifying endogenous class I/II HDAC inhibitors a homogenous, luminogenic HDAC I/II cell based assay was used to measure the relative activity of class I and II HDACs from cells. Wild type HCT-116 cells were used to screen Tox21 compound libraries for identifying class I/II HDAC inhibitors.
Tox21 Assay Protocol Summary: HCT-116 cells were dispensed at 1,500 per well in 5uL of culture medium into white solid bottom 1536-well plates (Greiner Bio-One, Monroe, NC) using a Multidrop Combi (Thermo Scientific, Waltham, MA) dispenser. The assay plates were incubated at 37 C and 5% CO2 for an overnight, and then 23nL of compounds dissolved in DMSO and positive control were transferred using a Pintool station (Wako, San Diego, CA). The assay plates were incubated at 37C and 5% CO2 for 2hr. After compound treatment, 4uL of CellTiter-Glo reagent (Promega Corporation, Madison, WI) was added to each well of the assay plates using Flying Reagent Dispenser (FRD, Aurora Discovery, San Diego, CA) and incubated the assay plates at room temperature for 30min. The luminescence signal was quantified using a ViewLux plate reader (Perkin Elmer, Shelton, CT).
In general terms: Quantitative high-throughput screening tests each substance at several concentrations.
For `CN1C(=O)[C@@H](NC(=O)c2cc3ccccc3[nH]2)N=C(c2ccccc2)c2ccccc21`, the “activity change, negative = cytotoxicity” value is -1.04% [at 42.5 µM].

Consider `CNC(=O)/C=C(\C)OP(=O)(OC)OC`, for which the “activity change, negative = cytotoxicity” value is -0.152%.

For `CCn1cc[n+](C)c1` (tested in a mixture with another compound), the “activity change, negative = cytotoxicity” value is 1.67%.

With `CNC(C)(C)Cc1ccccc1`, the “activity change, negative = cytotoxicity” value is -0.0374% [at 42.5 µM].

As to `CC(=O)C(Cl)C(=O)N(C)C` (stereo not given), the “activity change, negative = cytotoxicity” value was 6.53%.

Consider `CSC(C)(C)/C=N/O`, for which the “activity change, negative = cytotoxicity” value is 0.401%.

`ClCBr`: the “activity change, negative = cytotoxicity” value was 0.358%.

Consider `CN1CCc2cc3c(cc2C1O)OCO3` (stereo not given), for which the “activity change, negative = cytotoxicity” value was 5.84%.

`COC(=O)C(C)N(C(=O)c1ccco1)c1c(C)cccc1C` (stereo not given): the “activity change, negative = cytotoxicity” value is -5.06%.

As to `Nc1ccccc1-c1ccccc1`, the “activity change, negative = cytotoxicity” value was -1.18%.

In the case of `CCN1CCC2(CC1)COc1cc3c(cc12)N(C(=O)c1ccc(-c2ccc(-c4nnc(C)o4)cc2C)cc1)CC3`, the “activity change, negative = cytotoxicity” value was -6.5%.

With `CCCCON=O`, the “activity change, negative = cytotoxicity” value was 0.0434%.

As to `O=S(=O)(O)F`, the “activity change, negative = cytotoxicity” value is -10.6%.

In the case of `CC(=O)[O-].CC(=O)[O-].CC(=O)[O-].[Sb+3]`, the activity change, negative = cytotoxicity is -3.57% [at 3.27 µM].

For the molecule `CCC(C)Br` (stereo not given), the “activity change, negative = cytotoxicity” value is -1.21%.

For the molecule `[Cl-].[Cl-].[Cl-].[Yb+3]`, the “activity change, negative = cytotoxicity” value was 0.0367%.

With `O=c1c2ccccc2c(=O)c2c1cc(Cl)c1[nH]c3c([nH]c12)c(Cl)cc1c(=O)c2ccccc2c(=O)c13`, the “activity change, negative = cytotoxicity” value is -1.14%.

As for `O=C(NC(=O)c1c(F)cccc1F)Nc1ccc(Oc2ccc(C(F)(F)F)cc2Cl)cc1F`, the “activity change, negative = cytotoxicity” value is -12%.

Regarding `BrCC(Br)(Br)Br`, the “activity change, negative = cytotoxicity” value is -1.5%.

Take `CC(C)=CCN1CC[C@@]2(C)c3cc(O)ccc3C[C@@H]1[C@@H]2C`: the “activity change, negative = cytotoxicity” value was -4.18%.

For `OCC(Br)CBr` (stereo not given), the “activity change, negative = cytotoxicity” value is -1.77%.

On to `CCCCC/C=C\C/C=C\C/C=C\C/C=C\CCCC(=O)NCC(=O)O`, for which the “activity change, negative = cytotoxicity” value was -5.63% [at 42.5 µM].

Turning to `C[C@]12C/C(=C/O)C(=O)C[C@@H]1CC[C@@H]1[C@@H]2CC[C@@]2(C)[C@H]1CC[C@]2(C)O`, the “activity change, negative = cytotoxicity” value was 19.4% [at 42.5 µM].

Turning to `COP(=S)(OC)Oc1nc(Cl)c(Cl)cc1Cl`, the “activity change, negative = cytotoxicity” value is -6.03%.

Regarding `CSC1=N[C@@](C)(c2ccccc2)C(=O)N1Nc1ccccc1`, the “activity change, negative = cytotoxicity” value was -0.632%.

For the molecule `CCOP(=O)(Sc1ccccc1)Sc1ccccc1`, the “activity change, negative = cytotoxicity” value is -5.07%.

As to `c1ccc2c(c1)cc1ccc3cccc4ccc2c1c34`, the “activity change, negative = cytotoxicity” value is -5.59%.

Turning to `O=C(N[C@H]1N=C(c2ccccc2F)c2cccc3c2N(CC3)C1=O)c1cc2ccccc2[nH]1`, the “activity change, negative = cytotoxicity” value was 0.329% [at 42.5 µM].

In the case of `O=c1[nH]c(Cl)c(Cl)cc1Cl`, the “activity change, negative = cytotoxicity” value was 1.2%.

With `CCCCCCC[CH2][Sn]([Cl])([Cl])[CH2]CCCCCCC`, the “activity change, negative = cytotoxicity” value is 1.3%.

As for `C[C@H]1[C@H](c2ccc(Cl)cc2)SC(=O)N1C(=O)NC1CCCCC1`, the “activity change, negative = cytotoxicity” value was -8.36%.

As to `CCOC(=O)CCN(SN(C)C(=O)Oc1cccc2c1OC(C)(C)C2)C(C)C`, the “activity change, negative = cytotoxicity” value was -3.33%.

With `CC(C)c1c(CN(C)C(C)Cc2ccccc2)n(C)n(-c2ccccc2)c1=O` (stereo not given), the “activity change, negative = cytotoxicity” value was -2.23% [at 42.5 µM].

With `CC1(C)C(C=C(Cl)Cl)C1C(=O)OC(C#N)c1ccc(F)c(Oc2ccccc2)c1` (stereo not given), the “activity change, negative = cytotoxicity” value is -10.3%.

For `CC(C)[C@@H](Nc1ccc(C(F)(F)F)cc1Cl)C(=O)OC(C#N)c1cccc(Oc2ccccc2)c1` (stereo not given in full), the “activity change, negative = cytotoxicity” value is -7.2%.

On to `CC(=O)[O-].CC(=O)[O-].O.O.[Zn+2]`, for which the “activity change, negative = cytotoxicity” value was -2.1%.

Consider `C[C@]12CC[C@H]3[C@@H](CCC4=CC(=O)CC[C@@H]43)[C@@H]1CC[C@@H]2OC(=O)CCc1ccco1`, for which the “activity change, negative = cytotoxicity” value was -9.58% [at 42.5 µM].

With `CC(=O)[O-].CC(=O)[O-].CC(=O)[O-].[Cr+3]`, the “activity change, negative = cytotoxicity” value was -4.61%.

For the molecule `O=[N+]([O-])c1cc(C(F)(F)F)c(Cl)c([N+](=O)[O-])c1Nc1ncc(C(F)(F)F)cc1Cl`, the Potency is 54.5 µM (active).

Take `CN/C(=N\[N+](=O)[O-])NCc1cnc(Cl)s1`: the “activity change, negative = cytotoxicity” value is -3.07%.
